The target in test [1] is T1, Mitogen-activated protein kinase 12 (Homo sapiens) (UniProt P53778).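 Note: values are averaged p38gamma kinase inhibition readings, compounds tested at 1 µM.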
T1 sequence (whole entry): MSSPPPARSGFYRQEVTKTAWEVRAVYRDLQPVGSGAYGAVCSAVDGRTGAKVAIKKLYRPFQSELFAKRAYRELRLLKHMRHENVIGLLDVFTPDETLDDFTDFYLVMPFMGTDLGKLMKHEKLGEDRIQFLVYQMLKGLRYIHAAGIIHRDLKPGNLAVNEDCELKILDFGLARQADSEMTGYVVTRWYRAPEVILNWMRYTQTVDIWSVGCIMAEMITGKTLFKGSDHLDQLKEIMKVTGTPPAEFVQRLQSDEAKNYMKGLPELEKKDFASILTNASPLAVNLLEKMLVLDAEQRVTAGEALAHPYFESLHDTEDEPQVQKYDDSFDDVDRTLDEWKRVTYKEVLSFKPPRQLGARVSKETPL
The settings on record: at 1 µM.

The target of test [2] is SRSF protein kinase 1 (Homo sapiens) (UniProt Q96SB4). The settings on record: at 0.1 µM.
Sequence of SRSF protein kinase 1 (Homo sapiens) (Q96SB4 whole entry): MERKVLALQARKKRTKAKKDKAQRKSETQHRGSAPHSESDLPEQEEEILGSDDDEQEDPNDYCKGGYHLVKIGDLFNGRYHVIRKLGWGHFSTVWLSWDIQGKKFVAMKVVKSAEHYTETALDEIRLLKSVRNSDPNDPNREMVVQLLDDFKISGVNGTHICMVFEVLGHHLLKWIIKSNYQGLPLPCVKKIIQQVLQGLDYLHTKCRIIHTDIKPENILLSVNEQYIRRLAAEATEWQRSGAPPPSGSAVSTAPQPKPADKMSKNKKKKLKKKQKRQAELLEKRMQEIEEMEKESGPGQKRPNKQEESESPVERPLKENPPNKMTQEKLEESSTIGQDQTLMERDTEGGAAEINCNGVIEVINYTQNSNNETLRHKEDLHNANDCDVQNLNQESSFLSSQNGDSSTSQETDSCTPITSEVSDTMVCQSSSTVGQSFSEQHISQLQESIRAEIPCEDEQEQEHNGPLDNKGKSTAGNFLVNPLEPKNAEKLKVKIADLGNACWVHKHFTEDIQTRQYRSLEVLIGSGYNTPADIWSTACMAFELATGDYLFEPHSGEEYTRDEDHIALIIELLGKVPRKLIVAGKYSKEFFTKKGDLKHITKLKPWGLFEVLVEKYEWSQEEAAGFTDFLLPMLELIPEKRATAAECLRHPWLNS
For test [3] the target is unchanged. The note with it: at 1 µM.
The target of test [4] is Phosphatidylinositol 4,5-bisphosphate 3-kinase catalytic subunit alpha isoform (Homo sapiens) (UniProt P42336). The note with it: at 0.1 µM.
Sequence of Phosphatidylinositol 4,5-bisphosphate 3-kinase catalytic subunit alpha isoform (Homo sapiens) (P42336 whole entry, canonical isoform): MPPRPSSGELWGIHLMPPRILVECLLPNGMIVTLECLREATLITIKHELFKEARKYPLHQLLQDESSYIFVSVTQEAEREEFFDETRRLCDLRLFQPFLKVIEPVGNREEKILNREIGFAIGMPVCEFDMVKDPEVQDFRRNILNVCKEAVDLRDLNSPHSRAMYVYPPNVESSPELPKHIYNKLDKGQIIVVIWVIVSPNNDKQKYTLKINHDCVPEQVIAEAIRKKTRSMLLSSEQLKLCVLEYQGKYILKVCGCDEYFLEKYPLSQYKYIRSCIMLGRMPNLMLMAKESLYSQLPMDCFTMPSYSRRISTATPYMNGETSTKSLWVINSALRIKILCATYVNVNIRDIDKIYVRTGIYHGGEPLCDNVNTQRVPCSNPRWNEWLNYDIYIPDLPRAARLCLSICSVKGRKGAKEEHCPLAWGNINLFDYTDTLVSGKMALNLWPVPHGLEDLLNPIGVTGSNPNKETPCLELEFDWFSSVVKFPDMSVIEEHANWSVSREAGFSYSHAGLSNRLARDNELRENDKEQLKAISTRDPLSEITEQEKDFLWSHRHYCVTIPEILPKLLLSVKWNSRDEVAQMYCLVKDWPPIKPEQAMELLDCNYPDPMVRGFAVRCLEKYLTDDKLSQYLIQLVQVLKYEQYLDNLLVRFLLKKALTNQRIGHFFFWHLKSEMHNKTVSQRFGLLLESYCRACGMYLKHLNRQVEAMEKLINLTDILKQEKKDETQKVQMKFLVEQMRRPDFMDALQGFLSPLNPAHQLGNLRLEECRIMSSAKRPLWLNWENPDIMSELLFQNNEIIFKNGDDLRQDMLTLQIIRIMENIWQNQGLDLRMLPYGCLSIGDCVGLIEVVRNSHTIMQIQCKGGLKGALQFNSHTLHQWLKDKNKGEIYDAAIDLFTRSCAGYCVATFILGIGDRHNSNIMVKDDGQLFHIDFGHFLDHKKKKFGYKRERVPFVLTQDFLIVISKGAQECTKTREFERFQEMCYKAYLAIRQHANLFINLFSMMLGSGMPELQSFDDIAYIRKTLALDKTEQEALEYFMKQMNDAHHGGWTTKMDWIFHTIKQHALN
For test [5] the target is unchanged. The note with it: at 1 µM.
Test [6] addresses T2, Phosphatidylinositol 4,5-bisphosphate 3-kinase catalytic subunit delta isoform (Homo sapiens) (UniProt O00329).
T2 sequence (whole entry): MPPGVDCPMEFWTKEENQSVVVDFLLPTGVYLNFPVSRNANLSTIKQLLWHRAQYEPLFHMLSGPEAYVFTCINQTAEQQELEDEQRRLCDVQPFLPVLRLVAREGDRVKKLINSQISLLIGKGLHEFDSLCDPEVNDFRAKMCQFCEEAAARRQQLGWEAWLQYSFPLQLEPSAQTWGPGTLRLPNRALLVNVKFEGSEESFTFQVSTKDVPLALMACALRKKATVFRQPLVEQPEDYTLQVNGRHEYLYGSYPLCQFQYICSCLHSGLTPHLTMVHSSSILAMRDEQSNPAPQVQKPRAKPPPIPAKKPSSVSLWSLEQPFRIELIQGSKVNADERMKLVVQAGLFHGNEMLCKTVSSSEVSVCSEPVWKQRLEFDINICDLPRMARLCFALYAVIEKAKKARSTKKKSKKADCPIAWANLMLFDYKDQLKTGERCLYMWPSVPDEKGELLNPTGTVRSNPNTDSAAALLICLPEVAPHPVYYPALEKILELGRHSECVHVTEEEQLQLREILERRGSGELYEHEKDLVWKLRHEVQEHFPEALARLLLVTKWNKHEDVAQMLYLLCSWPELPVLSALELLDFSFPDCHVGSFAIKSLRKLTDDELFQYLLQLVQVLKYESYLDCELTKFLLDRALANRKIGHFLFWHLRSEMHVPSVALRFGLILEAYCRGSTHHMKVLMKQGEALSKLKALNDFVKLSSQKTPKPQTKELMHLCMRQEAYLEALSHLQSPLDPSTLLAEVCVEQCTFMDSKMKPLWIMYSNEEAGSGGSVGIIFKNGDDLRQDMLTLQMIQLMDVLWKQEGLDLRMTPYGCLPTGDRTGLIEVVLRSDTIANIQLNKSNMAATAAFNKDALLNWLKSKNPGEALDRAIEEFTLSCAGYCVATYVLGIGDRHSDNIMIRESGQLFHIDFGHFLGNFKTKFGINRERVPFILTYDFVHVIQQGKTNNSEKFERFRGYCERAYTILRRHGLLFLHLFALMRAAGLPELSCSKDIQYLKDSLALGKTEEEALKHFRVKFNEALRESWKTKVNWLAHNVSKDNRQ
The settings on record: at 0.1 µM.

Test [7] addresses T2, Phosphatidylinositol 4,5-bisphosphate 3-kinase catalytic subunit delta isoform (Homo sapiens). The note with it: at 1 µM.
Test [8] addresses Phosphatidylinositol 4-kinase beta (Homo sapiens) (UniProt Q9UBF8). The settings on record: at 0.1 µM.
Test [9] has the same target. The settings on record: at 1 µM.
Test [10] addresses Sphingosine kinase 1 (Homo sapiens) (UniProt Q9NYA1). The settings on record: at 0.1 µM.
The target is the same in test [11]. The note with it: at 1 µM.
Test [12] addresses T3, Sphingosine kinase 2 (Homo sapiens) (UniProt Q9NRA0).
T3 sequence (whole entry): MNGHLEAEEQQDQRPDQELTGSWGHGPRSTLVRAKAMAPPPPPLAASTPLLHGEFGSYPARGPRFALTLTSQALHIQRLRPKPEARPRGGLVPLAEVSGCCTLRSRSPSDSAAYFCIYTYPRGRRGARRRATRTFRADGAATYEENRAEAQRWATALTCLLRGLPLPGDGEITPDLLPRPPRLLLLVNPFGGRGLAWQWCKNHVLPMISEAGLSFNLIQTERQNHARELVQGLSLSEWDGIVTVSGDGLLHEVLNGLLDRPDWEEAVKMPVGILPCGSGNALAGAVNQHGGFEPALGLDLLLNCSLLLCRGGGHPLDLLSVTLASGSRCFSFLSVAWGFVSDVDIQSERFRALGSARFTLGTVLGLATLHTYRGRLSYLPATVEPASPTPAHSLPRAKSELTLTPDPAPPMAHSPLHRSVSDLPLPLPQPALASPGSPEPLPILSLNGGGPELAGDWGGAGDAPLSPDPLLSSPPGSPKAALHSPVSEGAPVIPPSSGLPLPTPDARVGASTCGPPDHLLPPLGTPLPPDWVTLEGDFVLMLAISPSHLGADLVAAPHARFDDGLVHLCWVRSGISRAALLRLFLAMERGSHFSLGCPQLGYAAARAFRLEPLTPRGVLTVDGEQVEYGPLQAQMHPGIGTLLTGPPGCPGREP
The note with it: at 0.1 µM.

Test [13] deals with T3, Sphingosine kinase 2 (Homo sapiens). The note with it: at 1 µM.
Test [14] has as its target Casein kinase II subunit alpha (Homo sapiens) (UniProt P68400). The note with it: at 0.1 µM.
For test [15] the target is unchanged. The settings on record: at 1 µM.
In test [16] the target is T4, Inhibitor of nuclear factor kappa-B kinase subunit alpha (Homo sapiens) (UniProt O15111).
T4 sequence (whole entry): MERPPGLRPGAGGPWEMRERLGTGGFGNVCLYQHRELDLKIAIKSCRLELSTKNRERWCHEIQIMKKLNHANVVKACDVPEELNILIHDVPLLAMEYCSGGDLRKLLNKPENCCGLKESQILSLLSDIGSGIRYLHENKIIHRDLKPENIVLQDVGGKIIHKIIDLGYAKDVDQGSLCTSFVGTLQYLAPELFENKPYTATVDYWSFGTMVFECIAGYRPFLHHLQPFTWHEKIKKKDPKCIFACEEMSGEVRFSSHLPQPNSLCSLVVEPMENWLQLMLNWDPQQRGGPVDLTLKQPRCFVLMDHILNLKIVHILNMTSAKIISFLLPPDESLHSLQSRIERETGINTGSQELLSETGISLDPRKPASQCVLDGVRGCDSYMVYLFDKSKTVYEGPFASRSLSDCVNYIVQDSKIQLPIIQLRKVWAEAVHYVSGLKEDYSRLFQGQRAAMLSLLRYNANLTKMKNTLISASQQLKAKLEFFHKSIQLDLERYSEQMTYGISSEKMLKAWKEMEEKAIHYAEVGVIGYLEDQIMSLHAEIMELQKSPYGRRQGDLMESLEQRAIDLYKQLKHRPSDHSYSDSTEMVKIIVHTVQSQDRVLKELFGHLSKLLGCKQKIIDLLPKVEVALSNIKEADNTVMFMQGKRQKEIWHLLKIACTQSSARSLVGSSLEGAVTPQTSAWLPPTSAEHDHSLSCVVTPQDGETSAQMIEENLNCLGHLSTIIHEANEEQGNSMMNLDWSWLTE
The settings on record: at 0.1 µM.

Test [17] addresses T4, Inhibitor of nuclear factor kappa-B kinase subunit alpha (Homo sapiens). The note with it: at 1 µM.
In test [18] the target is T5, Inhibitor of nuclear factor kappa-B kinase subunit beta (Homo sapiens) (UniProt O14920).
T5 sequence (whole entry): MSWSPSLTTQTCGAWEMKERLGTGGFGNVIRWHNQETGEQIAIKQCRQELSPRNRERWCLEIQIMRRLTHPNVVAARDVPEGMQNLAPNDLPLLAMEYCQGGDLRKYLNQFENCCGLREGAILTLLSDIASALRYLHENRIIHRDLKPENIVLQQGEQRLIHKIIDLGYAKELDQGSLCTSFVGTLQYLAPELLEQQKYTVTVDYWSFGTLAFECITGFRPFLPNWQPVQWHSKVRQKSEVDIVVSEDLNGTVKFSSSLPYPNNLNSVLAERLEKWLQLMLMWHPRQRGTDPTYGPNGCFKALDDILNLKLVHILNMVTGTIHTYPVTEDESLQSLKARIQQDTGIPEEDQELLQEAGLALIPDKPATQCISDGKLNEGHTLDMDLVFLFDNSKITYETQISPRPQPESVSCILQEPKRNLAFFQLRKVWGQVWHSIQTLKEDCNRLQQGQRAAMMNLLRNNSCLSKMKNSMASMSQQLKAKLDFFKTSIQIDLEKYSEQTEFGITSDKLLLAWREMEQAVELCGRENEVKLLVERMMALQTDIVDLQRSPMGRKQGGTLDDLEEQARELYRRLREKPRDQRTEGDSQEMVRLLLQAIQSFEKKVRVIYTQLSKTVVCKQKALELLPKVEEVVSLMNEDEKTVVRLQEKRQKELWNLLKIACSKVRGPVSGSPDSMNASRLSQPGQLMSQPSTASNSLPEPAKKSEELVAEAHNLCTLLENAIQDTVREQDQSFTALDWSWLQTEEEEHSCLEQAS
The note with it: at 0.1 µM.

Test [19] addresses T5, Inhibitor of nuclear factor kappa-B kinase subunit beta (Homo sapiens). The settings on record: at 1 µM.
Test [20] concerns the target T6, Inhibitor of nuclear factor kappa-B kinase subunit epsilon (Homo sapiens) (UniProt Q14164).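 Note: mean inhibition of IKKε reported, from the GSK PKIS dataset.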
T6 sequence (whole entry): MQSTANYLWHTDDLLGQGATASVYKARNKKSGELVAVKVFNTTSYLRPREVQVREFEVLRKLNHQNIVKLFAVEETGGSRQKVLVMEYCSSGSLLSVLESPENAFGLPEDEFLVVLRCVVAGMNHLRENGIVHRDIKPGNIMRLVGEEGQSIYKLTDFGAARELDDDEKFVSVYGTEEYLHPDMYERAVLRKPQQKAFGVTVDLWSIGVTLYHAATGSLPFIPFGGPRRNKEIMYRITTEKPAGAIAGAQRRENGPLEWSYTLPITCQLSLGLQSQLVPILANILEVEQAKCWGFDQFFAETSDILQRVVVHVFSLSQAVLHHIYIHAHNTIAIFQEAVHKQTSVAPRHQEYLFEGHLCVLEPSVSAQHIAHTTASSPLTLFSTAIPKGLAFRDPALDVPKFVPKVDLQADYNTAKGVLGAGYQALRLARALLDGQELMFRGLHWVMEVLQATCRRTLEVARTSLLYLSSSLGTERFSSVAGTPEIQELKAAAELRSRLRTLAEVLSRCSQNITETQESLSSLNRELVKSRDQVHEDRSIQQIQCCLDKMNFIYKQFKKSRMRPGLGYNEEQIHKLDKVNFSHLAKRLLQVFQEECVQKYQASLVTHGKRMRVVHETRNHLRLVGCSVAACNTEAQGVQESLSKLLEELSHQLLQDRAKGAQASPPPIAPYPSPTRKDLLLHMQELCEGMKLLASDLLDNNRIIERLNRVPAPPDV
The note with it: at 0.1 µM.

Structures are written as SMILES.

Sequence of Sphingosine kinase 1 (Homo sapiens) (Q9NYA1 whole entry): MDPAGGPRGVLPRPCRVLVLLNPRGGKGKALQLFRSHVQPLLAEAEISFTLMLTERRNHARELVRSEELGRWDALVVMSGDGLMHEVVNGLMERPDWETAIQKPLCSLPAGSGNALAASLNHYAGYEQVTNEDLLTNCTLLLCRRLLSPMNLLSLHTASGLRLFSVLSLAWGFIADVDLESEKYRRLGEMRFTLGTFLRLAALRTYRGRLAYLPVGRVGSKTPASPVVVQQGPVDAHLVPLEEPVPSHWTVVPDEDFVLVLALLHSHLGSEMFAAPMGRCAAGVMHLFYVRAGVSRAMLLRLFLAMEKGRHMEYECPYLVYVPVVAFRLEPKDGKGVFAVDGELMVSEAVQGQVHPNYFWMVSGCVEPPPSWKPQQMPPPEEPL
Sequence of Casein kinase II subunit alpha (Homo sapiens) (P68400 whole entry, looked up): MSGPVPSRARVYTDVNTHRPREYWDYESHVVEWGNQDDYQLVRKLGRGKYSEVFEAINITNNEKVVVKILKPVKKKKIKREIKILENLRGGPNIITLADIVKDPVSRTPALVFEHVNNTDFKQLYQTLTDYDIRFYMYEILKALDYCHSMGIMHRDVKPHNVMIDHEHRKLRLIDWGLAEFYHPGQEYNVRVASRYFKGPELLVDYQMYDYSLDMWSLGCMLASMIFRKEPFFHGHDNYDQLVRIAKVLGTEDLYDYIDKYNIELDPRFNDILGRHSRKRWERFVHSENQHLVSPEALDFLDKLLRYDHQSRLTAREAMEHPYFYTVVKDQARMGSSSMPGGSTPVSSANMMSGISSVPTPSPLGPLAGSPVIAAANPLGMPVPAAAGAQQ
Sequence of Phosphatidylinositol 4-kinase beta (Homo sapiens) (Q9UBF8 2-816 limits assumed): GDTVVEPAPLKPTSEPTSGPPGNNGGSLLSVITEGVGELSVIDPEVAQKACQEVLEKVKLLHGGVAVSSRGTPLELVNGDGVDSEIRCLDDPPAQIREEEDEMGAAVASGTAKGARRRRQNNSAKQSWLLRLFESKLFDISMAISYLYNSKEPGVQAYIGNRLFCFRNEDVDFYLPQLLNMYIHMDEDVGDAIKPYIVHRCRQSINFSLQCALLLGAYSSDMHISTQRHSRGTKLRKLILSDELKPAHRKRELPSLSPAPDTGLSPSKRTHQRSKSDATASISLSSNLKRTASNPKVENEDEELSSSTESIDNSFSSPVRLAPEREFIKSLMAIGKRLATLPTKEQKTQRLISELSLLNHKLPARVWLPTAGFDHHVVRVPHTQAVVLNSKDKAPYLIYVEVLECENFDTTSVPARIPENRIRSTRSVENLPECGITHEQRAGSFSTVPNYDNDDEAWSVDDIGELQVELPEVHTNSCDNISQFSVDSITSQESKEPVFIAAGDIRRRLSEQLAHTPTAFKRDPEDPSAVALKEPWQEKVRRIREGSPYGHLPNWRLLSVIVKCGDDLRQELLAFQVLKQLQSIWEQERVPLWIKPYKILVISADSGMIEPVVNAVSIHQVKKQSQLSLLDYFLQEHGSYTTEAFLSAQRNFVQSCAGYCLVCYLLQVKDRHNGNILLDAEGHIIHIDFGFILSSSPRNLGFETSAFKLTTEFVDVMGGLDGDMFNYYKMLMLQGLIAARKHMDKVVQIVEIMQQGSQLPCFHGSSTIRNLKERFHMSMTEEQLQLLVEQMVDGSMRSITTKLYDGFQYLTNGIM

With `COc1cc2ncn(-c3cc(OCc4ccccc4Cl)c(C(N)=O)s3)c2cc1OC`, the inhibition in test [1] is 0.85%; in test [2], -1.26%; in test [3], -1.23%; in test [4], 0.86%; in test [5] it was 19.6%; in test [6], 0.19%. Further, the inhibition in [7] was 18.4%; in test [8] it was -5.9%; in test [9] it was 1.54%; in test [10], 2.8%; in test [11] it was -2.81%; in [12] it was 5.21%. Besides, the inhibition in test [13] was -4.96%; in test [14], 2.2%; in test [15], 9.54%; in [16] it was -1.84%; in [17], 5.14%; in test [18], 1.96%. Besides, the inhibition worked out at 1.01% in [19] and 0.65% in test [20].

Take `CCn1c(-c2nonc2N)nc2ccncc21`: the inhibition in [1] was 1.43%; in test [2], -3.78%; in test [3], -6.35%; in test [4], 0.03%; in [5], 1.86%; in test [6] it was 2.2%. Also, the inhibition was 2.13% in [7]; 4.46% in test [8]; -4.32% in [9]; -1.27% in test [10]; -0.31% in test [11]; -1.06% in [12]. Also, the inhibition in test [13] is 0.26%; in test [14] it was -4.19%; in [15], -5.18%; in test [16], -7.12%; in test [18], 5.3%; in test [19] it was 3.24%. The inhibition in test [20] came to 3.33%.

In the case of `O=C1NC(=O)C(c2cccc(Cl)c2)=C1Nc1ccc(O)c(Cl)c1`, the inhibition is 0.35% in test [1]; -2.71% in test [2]; -4.83% in test [3]; -1.72% in test [4]; 5.36% in test [5]; 0.8% in test [6]. Besides, the inhibition is 4.17% in test [7]; -4.92% in [8]; 1.17% in test [9]; 1.58% in test [10]; -1.72% in [11]; -1.48% in [12]. Also, the inhibition in [13] is -0.07%; in [14] it was -2.69%; in test [15], -1.28%; in test [16], 0.7%; in test [17] it was 0.73%; in test [18], -0.95%. The values for the inhibition in test [19] and in test [20] were -3.39% and -0.3%, respectively.

Values taken from ChEMBL document CHEMBL1961873, “Compounds: GSK PKIS; Assays: Nanosyn kinase panel” (2012).
